Assay results taken from PubChem BioAssay.
Active and inactive are the calls of the source. Unless noted, the rule behind the calls is not given here.

Tests used:
[1] = resazurin metabolic signal in HepG2 cells – cell-based, resazurin fluorescence, 24 h, PK04 Diversity Set, profiling panel (AID 1172); conditions: HepG2 viability, higher = more signal
[2] = budding yeast growth changes without added modifier – OD600, strain BY4716, 24 h, basal condition, primary screen (AID 1173); conditions: S. cerevisiae BY4716 growth, OD600, 24 h; higher = more signal, called active from +8 up or from −8 down
[3] = viability profiling in MM1S myeloma cells – cell-based, resazurin fluorescence, basal, 24 h, PK04 Diversity Set, profiling panel (AID 1174); conditions: higher = more signal, called active from +8 up or from −8 down;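 note: MM1S multiple myeloma cell line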
[4] = molecular target: Dihydroorotate dehydrogenase (quinone), mitochondrial (Plasmodium falciparum (isolate 3D7)) (UniProt Q08210); test: inhibition of P. falciparum DHODH – biochemical, C-terminal His tag, absorbance 600 nm, primary screen (AID 1175); conditions: PfDHODH enzyme, DCIP absorbance 600 nm; higher = more signal, called active from +8 up or from −8 down;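 note: recombinant parasite enzyme with a five histidine tag at its C terminus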
Chain of Dihydroorotate dehydrogenase (quinone), mitochondrial (Plasmodium falciparum (isolate 3D7)) (Q08210 whole entry, looked up): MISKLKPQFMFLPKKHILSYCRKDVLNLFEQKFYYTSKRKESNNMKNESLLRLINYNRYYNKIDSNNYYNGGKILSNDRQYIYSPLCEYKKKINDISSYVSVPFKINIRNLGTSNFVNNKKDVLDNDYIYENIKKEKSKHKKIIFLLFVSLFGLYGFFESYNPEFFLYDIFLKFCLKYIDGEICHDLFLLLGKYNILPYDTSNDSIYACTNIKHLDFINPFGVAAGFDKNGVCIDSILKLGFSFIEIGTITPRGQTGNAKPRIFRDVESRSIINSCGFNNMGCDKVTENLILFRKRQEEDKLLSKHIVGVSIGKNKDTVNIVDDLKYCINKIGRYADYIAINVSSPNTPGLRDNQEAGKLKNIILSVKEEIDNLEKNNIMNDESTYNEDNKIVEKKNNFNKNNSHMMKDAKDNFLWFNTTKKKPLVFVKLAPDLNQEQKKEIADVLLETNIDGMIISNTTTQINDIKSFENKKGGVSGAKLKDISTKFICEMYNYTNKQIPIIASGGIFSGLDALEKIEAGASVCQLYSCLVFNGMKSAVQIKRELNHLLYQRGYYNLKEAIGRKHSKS

[5] = inhibition of PAO1 biofilm formation – strain PAO1, LB-PBS medium, absorbance 600 nm, primary screen (AID 1176); conditions: P. aeruginosa PAO1 growth/biofilm, A600, 12 h; higher = more signal
[6] = growth modulation of vineyard yeast isolate – strain RM11-1a, OD600, basal, 24 h, primary screen (AID 1177);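 note: cultures grown under basal conditions with no added stressor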; conditions: S. cerevisiae RM11-1a growth, OD600, 24 h; higher = more signal, called active from +8 up or from −8 down
[7] = growth of efflux-deficient E. coli DRC39 – strain DRC39, OD650, 24 h, E. coli filamentation inducers, primary screen (AID 1178);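 note: growth measured as culture turbidity by optical density at 650 nm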; conditions: E. coli DRC39 acrAB, higher = more signal, called active from +8 up or from −8 down
[8] = growth of efflux-deficient E. coli DRC39 – strain DRC39, OD650, 48 h, E. coli filamentation inducers, primary screen (AID 1179);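 note: screen aims at cell division blockers that make cells filament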; conditions: E. coli DRC39 delta-acrAB growth, higher = more signal, called active from +8 up or from −8 down
[9] = viability profiling in RPMI8226 myeloma cells – cell-based, resazurin fluorescence, basal, 24 h, PK04 Diversity Set, profiling panel (AID 1180); conditions: higher = more signal;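 note: RPMI8826 multiple myeloma cell line at 5000 cells per well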
[10] = molecular target: E3 ubiquitin-protein ligase XIAP (Homo sapiens) (UniProt P98170); test: small molecules binding XIAP protein – biophysical, small-molecule microarray, fluorescence 635 nm, primary screen (AID 1181); conditions: higher = more signal;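 note: score merges 667 nm emission and signal to noise over triplicate slides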
Chain of E3 ubiquitin-protein ligase XIAP (Homo sapiens) (P98170 whole entry, looked up, the tested form may be a part): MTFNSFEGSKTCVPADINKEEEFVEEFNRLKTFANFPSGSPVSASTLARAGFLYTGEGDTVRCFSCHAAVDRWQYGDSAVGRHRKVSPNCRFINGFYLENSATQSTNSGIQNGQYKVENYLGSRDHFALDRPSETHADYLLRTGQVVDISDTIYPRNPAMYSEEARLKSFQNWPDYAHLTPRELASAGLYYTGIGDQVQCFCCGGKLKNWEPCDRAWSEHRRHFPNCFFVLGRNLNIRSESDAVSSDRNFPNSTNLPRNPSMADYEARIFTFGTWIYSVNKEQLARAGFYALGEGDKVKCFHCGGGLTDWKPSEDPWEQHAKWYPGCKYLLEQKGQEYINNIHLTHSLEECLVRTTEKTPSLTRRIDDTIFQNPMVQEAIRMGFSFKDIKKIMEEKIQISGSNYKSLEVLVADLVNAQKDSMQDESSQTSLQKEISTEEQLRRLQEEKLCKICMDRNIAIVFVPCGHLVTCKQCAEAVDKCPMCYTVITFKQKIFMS

[11] = tested on: XIP peptide (Xip251-270) binding; test: XIP fragment 251-270 binding compounds – biochemical, small-molecule microarray, fluorescence 635/667 nm, 0.1 µg/mL protein, primary screen (AID 1182); conditions: fluorescent protein binding, 635 nm, higher = more signal, called active from +8 up or from −8 down
XIP peptide (Xip251-270) = test: compounds binding XIP fragment 251-270 – biochemical, small-molecule microarray, fluorescence 635/667 nm, 0.5 µg/mL protein, primary screen (AID 1183); conditions: fluorescence 635 nm, higher = more signal
[12] = blood-stage malaria parasite viability loss – strain 3D7, DAPI fluorescence, 100 nL, primary screen (AID 1184);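 note: parasites grown inside human red blood cells in medium with human serum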; conditions: P. falciparum 3D7 growth, 3 d, higher = more signal
[13] = molecular target: Homeobox protein Hox-A13 (Mus musculus) (UniProt Q62424); test: disruptors of Hoxa13 oligonucleotide interaction – biochemical, fluorescence polarization, labeled oligonucleotide, primary screen (AID 1185); conditions: Hoxa13:DNA binding, 15 min, higher = more signal, called active from +8 up or from −8 down
Chain of Homeobox protein Hox-A13 (Mus musculus) (Q62424 whole entry, looked up): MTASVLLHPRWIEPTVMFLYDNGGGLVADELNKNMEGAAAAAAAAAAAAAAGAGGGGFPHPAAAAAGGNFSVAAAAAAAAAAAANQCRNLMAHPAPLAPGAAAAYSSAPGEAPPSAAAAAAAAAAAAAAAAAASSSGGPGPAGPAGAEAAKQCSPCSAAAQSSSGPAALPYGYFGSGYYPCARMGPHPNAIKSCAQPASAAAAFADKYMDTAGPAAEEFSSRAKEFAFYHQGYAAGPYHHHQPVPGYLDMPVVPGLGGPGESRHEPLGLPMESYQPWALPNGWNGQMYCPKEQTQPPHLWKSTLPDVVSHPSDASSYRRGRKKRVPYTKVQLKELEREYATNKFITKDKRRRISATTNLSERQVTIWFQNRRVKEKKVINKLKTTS

[14] = blockers of DNA damage checkpoint Chk1 activation – imaging, HeLa, hydroxyurea, phospho-Chk1 antibody, percent positive cells, primary screen (AID 1186); conditions: hydroxyurea-induced phospho-Chk1 immunofluorescence imaging, higher = more signal
[15] = blockers of DNA damage checkpoint Chk1 activation – imaging, HeLa, hydroxyurea, phospho-Chk1 nuclear intensity, primary screen (AID 1187); conditions: hydroxyurea-induced phospho-Chk1 immunofluorescence imaging, higher = more signal

Structure (SMILES)	z-score [1]	z-score [2]	z-score [3]	composite z-score [4]	z-score [5]	z-score [6]	z-score [7]	z-score [8]	z-score [9]	composite z-score [10]	composite z-score [11]	composite z-score (XIP peptide (Xip251-270))	z-score [12]	z-score [13]	z-score [14]	z-score [15]
CC(C)(C)OC(=O)CC[C@]1(C(=O)O)N=C(c2ccc(OCCCO)cc2)O[C@H]1c1ccccc1CN=[N+]=[N-]	0.706	-0.0245 (inactive)	0.444 (inactive)	0.209 (inactive)	-0.788 (inactive)	-0.165 (inactive)	0.184 (inactive)	1.25 (inactive)	0.925	-0.204	0.109 (inactive)	0.405	-0.711	-4 (inactive)	-0.287 (inactive)	-0.499 (inactive)
C[C@H]1ON(c2ccc(C(=O)OC(C)(C)C)cc2)[C@@H](c2ccc(O)cc2)[C@@H]1C(=O)N1C(=O)OC[C@@H]1c1ccccc1	-0.319	-0.407 (inactive)	-0.263 (inactive)	0.314 (inactive)	0.294 (inactive)	0.759 (inactive)	-0.563 (inactive)	-0.148 (inactive)	-0.782	0.0029	0.0197 (inactive)	0.446	-1.47	-4.21 (inactive)	0.148 (inactive)	0.062 (inactive)
CC[C@H]1C2=C3C(CC[C@H]4C(OCc5ccc(F)cc5C(F)(F)F)OC[C@](C)([C@@H]34)N(C(=O)OC(C)(C)C)C2)C2COC(=O)OCC21 (stereo partly drawn)	-1.12	0.485 (inactive)	-1.46 (inactive)	0.0979 (inactive)	0.551 (inactive)	0.368 (inactive)	-0.678 (inactive)	-0.36 (inactive)	-0.556	0.131	3.17 (inactive)	0.393	-0.749	-3.54 (inactive)	1.23 (inactive)	0.722 (inactive)
NC(=O)N1C(=O)C2C(C1=O)C1C=C(c3ccc(CO)cc3)C2C(C2CC2)N1Cc1sc2ccccc2c1Cl (stereo not drawn)	-0.131	-2.55 (inactive)	-1.06 (inactive)	-2.67 (inactive)	-0.836 (inactive)	-0.484 (inactive)	0.927 (inactive)	0.112 (inactive)	-1.23	-0.117	0.703 (inactive)	0.726	-2.1	-2.31 (inactive)	-0.0244 (inactive)	-0.0866 (inactive)
COCCCNC(=O)[C@]1(CCC(=O)OC(C)(C)C)N=C(c2ccc(OCCCO)cc2)O[C@@H]1c1ccccc1	-0.402	0.397 (inactive)	-0.121 (inactive)	0.152 (inactive)	0.413 (inactive)	0.0279 (inactive)	-0.286 (inactive)	-0.0848 (inactive)	-0.354	0.081	0.538 (inactive)	0.817	0.83	-6.02 (inactive)	-0.289 (inactive)	-0.288 (inactive)
C=C(CCCC)/C(=C/C[C@@H](OC(=O)c1ccncc1)c1cccc(OCCO)c1)c1cnc2ccccc2c1	0.0976	-1.17 (inactive)	-0.369 (inactive)	-2.5 (inactive)	2.24 (inactive)	0.264 (inactive)	0.879 (inactive)	0.357 (inactive)	0.0765	-0.0261	0.389 (inactive)	0.405	-3.03	-3.72 (inactive)	-0.403 (inactive)	-0.342 (inactive)
C[C@@H]1ON(c2ccc(C(=O)OC(C)(C)C)cc2)[C@H](c2ccc(Br)cc2)[C@H]1C(=O)N1C(=O)OC[C@H]1Cc1ccccc1	0.318	0.0743 (inactive)	0.652 (inactive)	0.315 (inactive)	0.224 (inactive)	0.538 (inactive)	0.488 (inactive)	0.46 (inactive)	1.23	-0.16	0.36 (inactive)	0.321	-0.238	-0.654 (inactive)	-0.55 (inactive)	-0.237 (inactive)
CC(=O)n1cc(C(O)C2C=CC3C(=O)N(Cc4ccccc4)C(=O)C3N2n2cnnc2)c2ccccc21 (stereo not drawn)	-0.227	0.319 (inactive)	-0.929 (inactive)	-0.351 (inactive)	-0.514 (inactive)	-0.371 (inactive)	-1.34 (inactive)	-1.4 (inactive)	-1.27	0.764	0.097 (inactive)	0.008	-0.15	-3.16 (inactive)	1.19 (inactive)	0.239 (inactive)
CN1C(=O)[C@@]2(CCS(=O)(=O)c3ccccc3)N=C(c3ccc(OCCCO)cc3)O[C@H]2c2ccccc21	0.316	0.369 (inactive)	0.718 (inactive)	0.0865 (inactive)	-0.469 (inactive)	0.64 (inactive)	0.606 (inactive)	0.946 (inactive)	-1.09	0.205	0.489 (inactive)	0.182	-2.07	-6.19 (inactive)	-0.262 (inactive)	0.146 (inactive)
COc1ccc([Si](C)(C)[C@@H]2[C@@H](CCn3cc([C@H](O)c4ccccc4)nn3)O[C@]3(C(=O)N(Cc4ccc(N5CCOC5=O)cc4)c4ccccc43)[C@H]2C)cc1	0.977	0.146 (inactive)	-0.806 (inactive)	0.181 (inactive)	0.483 (inactive)	1.54 (inactive)	0.323 (inactive)	-0.0694 (inactive)	-0.12	0.049	0.0449 (inactive)	0.823	-2.78	-3.54 (inactive)	0.875 (inactive)	0.221 (inactive)
O=C1c2ccccc2[C@](Cc2ccccc2I)(C(=O)NCCN2CCOCC2)[C@H](c2ccc(CO)cc2)N1Cc1ccccc1	-0.462	-0.915 (inactive)	0.068 (inactive)	0.215 (inactive)	0.186 (inactive)	0.233 (inactive)	-0.256 (inactive)	-0.0438 (inactive)	-0.713	0.0904	0.198 (inactive)	0.67	-0.74	-5.76 (inactive)	-0.0525 (inactive)	-0.321 (inactive)
C=CCOC(=O)[C@@H]1[C@H]2C(=O)O[C@H](c3ccccc3)[C@H](c3ccccc3)N2[C@H](c2ccc(OCCOC(=O)[C@H]3C[C@H]4C(=O)N[C@@H](CC(C)C)C(=O)N4[C@H]3c3ccc(O)cc3)cc2)[C@@]12C(=O)Nc1ccc(I)cc12	0.206	1.26 (inactive)	0.219 (inactive)	0.106 (inactive)	2.44 (inactive)	1.6 (inactive)	0.869 (inactive)	1.2 (inactive)	0.597	0.0819	0.234 (inactive)	0.828	-1.79	0.981 (inactive)	-0.25 (inactive)	-0.115 (inactive)
CCCCC(CC)C(O)C1C=CC2C(=O)N(c3ccccc3)C(=O)C2N1Nc1ccc([N+](=O)[O-])cc1 (stereo not drawn)	-0.383	-0.148 (inactive)	-0.201 (inactive)	0.41 (inactive)	0.837 (inactive)	-0.066 (inactive)	-0.948 (inactive)	-0.979 (inactive)	-0.759	-0.02	0.389 (inactive)	0.624	0.0352	-3.6 (inactive)	0.332 (inactive)	-0.383 (inactive)
CC1CC/C=C\[C@H]2OC34C=CCN(c5ccc6ccccc6c5)C(=O)[C@H]3N(C(CO)C(C)C)C(=O)[C@@H]4C2C(=O)O1 (stereo partly drawn)	-0.452	-0.0979 (inactive)	-0.241 (inactive)	-2.17 (inactive)	-0.332 (inactive)	-0.319 (inactive)	0.0932 (inactive)	0.154 (inactive)	-0.315	0.558	0.17 (inactive)	-0.0558	-0.571	-6.57 (inactive)	0.174 (inactive)	0.604 (inactive)
Cc1ccc(S[C@]2(C(=O)NCC(C)C)CC(=O)N(Cc3ccccc3Cl)[C@@H]2c2ccc(CO)cc2I)cc1	0.0825	-1.61 (inactive)	-1.68 (inactive)	-0.0436 (inactive)	0.82 (inactive)	-1.33 (inactive)	-0.0158 (inactive)	0.0686 (inactive)	-2.44	-0.152	2.28 (inactive)	0.157	-0.548	-2.97 (inactive)	-0.346 (inactive)	-0.237 (inactive)
O=C1C[C@@](C(=O)NCC(F)(F)F)(c2ccc([N+](=O)[O-])cc2)[C@@H](c2ccc(CO)cc2)N1C1CCCCC1	-0.289	-0.693 (inactive)	-0.39 (inactive)	-0.356 (inactive)	0.416 (inactive)	-0.815 (inactive)	0.659 (inactive)	0.0421 (inactive)	-0.12	-0.209	0.925 (inactive)	0.871	0.0369	-4.46 (inactive)	-0.0554 (inactive)	-0.32 (inactive)
COC(=O)C[C@H]1O[C@]2(C(=O)N(C)c3ccccc32)[C@@H](C)[C@@H]1[Si](C)(C)c1ccc(C)cc1	-0.501	-2.64 (inactive)	1.47 (inactive)	0.0559 (inactive)	-0.884 (inactive)	0.155 (inactive)	1.37 (inactive)	-0.466 (inactive)	0.789	-0.0172	0.611 (inactive)	0.336	-2.09	-5.95 (inactive)	0.0207 (inactive)	0.0333 (inactive)
C=CCN1C(=O)[C@@]2(O[C@@H](CCn3cc([C@H](O)c4ccccc4)nn3)[C@H]([Si](C)(C)c3ccc(OC)cc3)[C@H]2C)c2ccccc21	-0.986	0.117 (inactive)	-1.83 (inactive)	-0.198 (inactive)	0.626 (inactive)	0.93 (inactive)	-0.599 (inactive)	-0.857 (inactive)	-1.97	0.144	-0.0466 (inactive)	0.857	-0.99	-5.69 (inactive)	-0.763 (inactive)	-1.51 (inactive)
